Only some compounds are listed: those with a hit (about 1.8% of all), similar ones and a draw of the others.
AI-2 QS mod = Vibrio harveyi AI-2 quorum sensing modulation; Vibrio harveyi JMH597 AI-2 luminescence/OD600 ratio, 9 h; active compounds read low; strain lacks LuxN and CqsS sensors; 0 = neutral-control median; activity change, % at 7.5 µM; 300,000 tested, 0.4% active; in the data active means activity change below about -75%, passing the limit was not always enough;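 further: luminescence divided by OD600 gain over 9 h not by final OD600 alone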
Mot1-301 SUMO = inhibitors of SUMOylation pathway: yeast Mot1-301 growth rescue | S. cerevisiae Mot1-301 growth rescue, ATP luminescence, 38.5C; percent above DMSO median, 100 means doubled | growth rescue, % at 18.8 µM | 320,000 tested, 1% active;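 active means every valid replicate shows activation above 250% relative to neutral control wells; inactive means the rest, any valid replicate at or below 250%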;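 further: OY570 slx delta 5 strain wells were the positive control but not used for scaling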
aDG glyco act = alpha-DG glycosylation activation | Pro5-aDG cells, alpha-DG glycosylation AlphaScreen (IIH6); 0% Pro5, 100% B10-LARGE cell signal | activation, % at 10 µM | 360,000 tested, 0.22% active;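 active means activation of at least 8% versus controls, or a plate z-score of at least 8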;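 further: Pro5 are CHO cells carrying HIG-tagged alpha-DG that lacks glycosylation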
A1 inh = inhibitors of the anti-apoptotic protein A1, read as caspase activation; AID 2462; MEF A1-2A-BIM cells, Caspase-Glo 3/7 luminescence, 3 h; percent of clofoctol response, vehicle zero; caspase activation, % (no concentration beside the values); 330,000 tested, 0.066% active;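 active means over half of replicate activation scores above 10%, or exactly half above 10 with the replicate mean above 10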
ARNT-TACC3 inh = ARNT/TACC3 interaction disruption | Q9Y6A5 | AlphaScreen His-ARNT PAS-B/GST-TACC3 binding, luminescence; TACC3 fragment carries E629A point mutation | 390,000 tested, 0.66% active | inhibition, % at 9.99 µM;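 active means mean inhibition of replicates at least 50% and at least half of replicates each reaching 50%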;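 further: 0% = complete ARNT plus TACC3 wells and 100% = ARNT alone without TACC3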
aDG glyco conf = confirmation of alpha dystroglycan glycosylation activators. shares compounds with aDG glyco act. Pro5-aDG cells, alpha-DG glycosylation, IIH6 AlphaLISA; scaled to LARGE-overexpressing B10 cells as 100%. activation, % at 10 µM (by protocol). 600 tested, 17% active;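 active means activation of at least 7% in one or more replicates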;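 further: cells exposed to compound for two days before detection; 0% = DMSO-treated Pro5 cells and 100% = DMSO-treated B10-LARGE cells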
Numbers without * were called inactive.

`CC(=O)c1c(COC(=O)c2ccc(C)cc2)nc2ccccc2[n+]1[O-]` gave AI-2 QS mod 8, Mot1-301 SUMO -10, aDG glyco act 2.8*, A1 inh 1 and aDG glyco conf -1.
O=C(CSc1nncn1-c1ccccc1)NC1CCCc2ccccc21 (stereo not given) was read as AI-2 QS mod -5, Mot1-301 SUMO 12, aDG glyco act 0 and A1 inh 0.
Screening c1ccc(Oc2nc(-c3ccccn3)nc3ccccc23)cc1 returned AI-2 QS mod 6, Mot1-301 SUMO -26, aDG glyco act 2.4*, A1 inh -5 and aDG glyco conf 2.8*.
`CCOC(=O)c1cccc(NC(=O)CSc2nnc(-c3ccncc3)n2CCCOC)c1` gave AI-2 QS mod 15, Mot1-301 SUMO 1, aDG glyco act 0, A1 inh 1 and ARNT-TACC3 inh -2.
COc1c(Cl)cc(Cl)cc1C(=O)Nc1ccc(CN2CCCCC2)cc1 was read as AI-2 QS mod 16, Mot1-301 SUMO 150, aDG glyco act 5, A1 inh 2 and ARNT-TACC3 inh -9.
For COc1ccc(-n2c(=O)c3ccccc3n(Cc3ccccc3F)c2=O)cc1OC the results were AI-2 QS mod 10, Mot1-301 SUMO -24, aDG glyco act 1.8*, A1 inh 0, ARNT-TACC3 inh 11 and aDG glyco conf -1.
`COc1ccc(NC(=O)CSc2nc(N)c(C(=O)Nc3ccc(N(C)C)cc3)s2)cc1` gave AI-2 QS mod 19, Mot1-301 SUMO -11, aDG glyco act 1, A1 inh 0 and ARNT-TACC3 inh 5.
`Cc1ccccc1NC(=S)NC(=O)C1CCCCC1` gave AI-2 QS mod 12, Mot1-301 SUMO -1, aDG glyco act 0, A1 inh 0 and ARNT-TACC3 inh 1.
`CCN1CCc2c(sc(NC(=O)c3ccc(S(=O)(=O)N4CCCC4)cc3)c2C(=O)NC)C1` gave AI-2 QS mod 28, Mot1-301 SUMO 21, aDG glyco act 47*, A1 inh 0, ARNT-TACC3 inh 3 and aDG glyco conf 0.
CN1CCc2c(sc(NC(=O)c3ccc(S(=O)(=O)N4CCCC4)cc3)c2C(N)=O)C1 was read as AI-2 QS mod 13, Mot1-301 SUMO -4, aDG glyco act 14*, A1 inh 0, ARNT-TACC3 inh -9 and aDG glyco conf 2.
For COc1ccc(/C(C)=N/NC(=O)CNC(=O)c2ccco2)c(OC)c1 the results were AI-2 QS mod 37, Mot1-301 SUMO 3, aDG glyco act 0, A1 inh 1 and ARNT-TACC3 inh -4.
Screening CC(=O)Nc1ccc(NC(=O)CSCCc2ccccn2)cc1 returned AI-2 QS mod 40, Mot1-301 SUMO -14, aDG glyco act 4.5*, A1 inh 0, ARNT-TACC3 inh -6 and aDG glyco conf -1.
Screening CCOC(=O)/C=C/C(=O)Nc1ccc(-c2nnc3n2CCCCC3)cc1 returned AI-2 QS mod -21, Mot1-301 SUMO -12, aDG glyco act 0, A1 inh -1 and ARNT-TACC3 inh 13.
`COc1cccc(/C=N/NC(=O)CCn2nnc3ccccc32)c1` gave AI-2 QS mod 43, Mot1-301 SUMO -6, aDG glyco act 0, A1 inh 0 and ARNT-TACC3 inh 9.
Cc1noc(C)c1S(=O)(=O)N(C)C[C@H]1OCCCC[C@@H](C)Oc2ccc(N(C)C)cc2C(=O)N([C@H](C)CO)C[C@@H]1C was read as ARNT-TACC3 inh 6.
For O=S(=O)(N[C@H]1CC[C@H](CCn2cc(-c3ccccc3F)nn2)O[C@@H]1CO)c1ccc(Cl)cc1 the results were ARNT-TACC3 inh -1.
For COCCNC(=O)CC(c1ccccc1)c1ccccc1 the results were AI-2 QS mod 2, Mot1-301 SUMO -7, aDG glyco act 0, A1 inh 2 and ARNT-TACC3 inh -3.
Screening CCOC(=O)COc1nc(-c2ccco2)cc(-c2ccco2)c1C#N returned AI-2 QS mod 3, Mot1-301 SUMO -9, aDG glyco act 0, A1 inh 2 and ARNT-TACC3 inh -6.
Cc1nnc(SCC(=O)NC2CCCc3ccccc32)n1-c1ccccc1 (stereo not given) was read as AI-2 QS mod 13, Mot1-301 SUMO -2, aDG glyco act 7.0*, A1 inh 1, ARNT-TACC3 inh -4 and aDG glyco conf 1.
CCOC(=O)C1CCCN(S(=O)(=O)c2ccc(S(=O)(=O)N3CCCC3)cc2)C1 (stereo not given) was read as AI-2 QS mod 5, Mot1-301 SUMO -9, aDG glyco act 4.5*, A1 inh 0, ARNT-TACC3 inh -13 and aDG glyco conf 0.
COc1ccc2sc(/C=C/c3ccccc3O)[n+](C)c2c1 was read as aDG glyco act 11*, ARNT-TACC3 inh 6 and aDG glyco conf 1.
`Cc1ccc(NC(=O)CN2C(=O)c3ccccc3C2=O)cc1` gave AI-2 QS mod -16, Mot1-301 SUMO -14, aDG glyco act 0, A1 inh -1 and ARNT-TACC3 inh 4.
For Cc1nn(C)cc1C1C2=C(CC(C)(C)CC2=O)N(c2ccccc2)C2=C1C(=O)CC(C)(C)C2 the results were AI-2 QS mod 10, Mot1-301 SUMO -21, aDG glyco act 4.2*, A1 inh 1 and aDG glyco conf -1.
COc1ccc(N2C(=O)CCC(C(=O)c3ccccc3)=C2C)cc1 was read as AI-2 QS mod 8, Mot1-301 SUMO 70, aDG glyco act 0, A1 inh 1 and ARNT-TACC3 inh -1.
For Cc1ncc(CO)c(/C=N/NC(=O)c2ccoc2C)c1O the results were aDG glyco act 0.
For O=C(NCC[C@@H]1CC[C@H](NS(=O)(=O)c2cccc(F)c2)[C@@H](CO)O1)C1CC1 the results were ARNT-TACC3 inh -8.
For Cc1ccc(/C=N/Nc2cccc(C(=O)O)c2)s1 the results were AI-2 QS mod 48, Mot1-301 SUMO -5, aDG glyco act 0, A1 inh -8 and ARNT-TACC3 inh 9.
Screening CN(C)c1ccc(C(=O)OCC(=O)Nc2ccc(S(N)(=O)=O)cc2)cc1 returned AI-2 QS mod 1, Mot1-301 SUMO -4, aDG glyco act 6.0*, A1 inh -1, ARNT-TACC3 inh -2 and aDG glyco conf -1.
CCCNC(=O)N[C@H]1C=C[C@@H](CC(=O)NC2CCC2)O[C@H]1CO was read as ARNT-TACC3 inh -9.
`Cc1nn(C)c(C(=O)NCc2ccc(Cl)cc2)c1Cl` gave AI-2 QS mod 6, Mot1-301 SUMO 9, aDG glyco act 4.9*, A1 inh -1, ARNT-TACC3 inh -6 and aDG glyco conf 2.

Screening results deposited in PubChem BioAssay by several laboratories.
